p-CIP stab down: compounds decreasing mouse p/CIP protein stability. Q05BA5. F442A p/CIP-EGFP cells, EGFP fluorescence, 16 h. decrease of EGFP signal, % at 10 µM. actives 0.01% (n = 290,000). AID 1984;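 active means EGFP signal decrease of at least 30% at 10 µM or well 3 SD below plate mean, unless failing retest; inactive means the rest, including hits failing retest or dose response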
V-ATPase pHluor: alters yeast V-ATPase proton transport | S. cerevisiae, pHLuorin cytosolic pH fluorescence | response, % at 10 µM | actives 0.37% (n = 350,000) | AID 504577; in the data active means response mostly above about 7.3%, no sharp cut-off; inactive means mostly below about 5.4%; further: actives read high
HSV replic up: HSV replication enhancement; HSV replication augmentation in cells, fold increase; maximum fold increase; actives 0.005% (n = 220,000); AID 1956; in the data active means maximum fold increase above about 1.5; tested in PC3 cells
beta cell repl: inducers of beta-cell replication in MIN6 cells | proliferation, % at 10 µM | MIN6 cells proliferation, ATPlite luminescence, 48 h; cells starved in 0.2% serum; 100% = growth in 10% serum | actives 0.29% (n = 330,000);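 active means compounds whose signal lies at least 3.5 SD above the mean of all wells on their plate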
H9c2 protect: myocardial damage modulation in H9c2 cells; actives 0.63% (n = 360,000); protection from H2O2 cell death, % at 20 µM; H9c2 cardiomyocytes, H2O2 injury protection, ATPLite, 2 h;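 active means compounds giving at least 50% protection of heart cells from peroxide-induced death in the single-dose screen, raw or plate-pattern-corrected value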
CR mimetic SO: yeast age-related superoxide inhibition as caloric restriction mimetic. superoxide response (% of plate mean), % at 10 µM. S. cerevisiae aged cells, superoxide DHE fluorescence; hits give low values. actives 0.18% (n = 330,000). AID 2690;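 active means superoxide response under a set limit, about three screen SD below normal, cut at about 65% in these data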;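 further: yeast aged for seven days with compound at 30 °C before DHE staining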
Large screens that a line does not name were inactive. Sampled rows, rich in hits. Any-hit rate of the full collection: about 1.4%.

CCN(CC)C(=O)CCc1nc2sc3c(c2c(=O)[nH]1)CCCC3	none
CCN(CC(=O)Nc1cc(Cl)ccc1C)C(=O)CCc1nc2ccccc2c(=O)[nH]1	H9c2 protect 68.7 (no result: p-CIP stab down, HSV replic up)
CCC(C)N1C(=O)S/C(=C/c2ccc3c(c2)n(C)c(=O)n3C)C1=O (configuration not stated)	H9c2 protect 57
Cc1ccccc1NC(=O)COC(=O)CCc1nc2ccccc2c(=O)[nH]1	H9c2 protect 65.0
CN1CCc2cc(Cl)c(O)cc2[C@@H](c2ccccc2)C1	none
O=C1ON=C(c2ccccc2)/C1=C/c1ccc(O)c(O)c1	H9c2 protect 57.6 (no result: HSV replic up)
COc1ccc(N=Cc2sc(O)c3ccccc23)cc1	HSV replic up inconclusive, H9c2 protect 51
O=C(Nc1cccc(NC(=O)c2ccc(-c3cccc(Br)c3)o2)c1)c1ccco1	H9c2 protect 59.6
Cc1c(CCO)c(=O)n(-c2ccccc2)n1S(=O)(=O)c1ccc(Cl)cc1	none
COc1nc(N/N=C/c2cc3c(cc2Br)OCO3)nc(N2CCOCC2)n1	H9c2 protect 53.8
O=C(NCc1cccnc1)c1cccc(S(=O)(=O)N2CCOCC2)c1	V-ATPase pHluor 15.3
CC(C)(C)C(=O)/C=c1\s/c(=C\c2ccc(-c3ccc([N+](=O)[O-])cc3)o2)c(=O)n1CC(=O)NC(N)=O	HSV replic up inconclusive, H9c2 protect 52.5
Cc1ccccc1-c1cccc([C@@H]2C[C@H]3[C@H](CON3C)CN2Cc2cc(Cl)cc(Cl)c2)c1	none (no result: p-CIP stab down, HSV replic up, beta cell repl, CR mimetic SO)
Cc1onc(-c2ccccc2)c1C(=O)NC(=S)NNC(=O)c1ccc(O)cc1O	H9c2 protect 51
O=C(c1ccco1)N1N=C(c2cccs2)CC1c1cc([N+](=O)[O-])ccc1O (configuration not stated)	none (no result: HSV replic up)
CC(=O)N/C(=C\c1ccc(F)cc1)C(=O)OCc1ccccc1	none (no result: HSV replic up)
CC(OC(=O)Cc1n[nH]c(=O)c2ccccc12)C(=O)Nc1ccc(F)cc1Cl (configuration not stated)	H9c2 protect 68.8 (no result: p-CIP stab down, HSV replic up)
COc1ccc(C(=O)NNC(=O)c2ccc3ccccc3n2)cc1	H9c2 protect 52.3 (no result: p-CIP stab down, HSV replic up)
CCCCOC(=O)C1=C(C)Nc2ncnn2C1c1cccc(OC)c1OC (configuration not stated)	none
COc1ccc(N(C(=O)c2snc(C(N)=O)c2N)C(C(=O)NC2CCCC2)c2ccc3ncccc3c2)cc1 (configuration not stated)	none (no result: HSV replic up)
CCOC(=O)N1CCN(S(=O)(=O)c2ccc(C(=O)NNc3nc4c(C)cc(C)cc4s3)cc2)CC1	none (no result: V-ATPase pHluor)
CCOC(=O)COc1ccc(S(=O)(=O)NC2CC2)cc1	CR mimetic SO 58.4 (no result: HSV replic up)
CCOC(=O)c1ccc(S(=O)(=O)N2CCN(c3ccccn3)CC2)cc1	none (no result: HSV replic up)
Nc1cc2c(cc1Br)[nH]c(=O)c1ccccc12	none (no result: p-CIP stab down, HSV replic up, beta cell repl, CR mimetic SO)
Cc1cc(C)c(C)c(S(=O)(=O)N2CCN(C(=O)CCc3nc4ccccc4c(=O)[nH]3)CC2)c1C	H9c2 protect 70.4 (no result: HSV replic up)
O=c1c2ccccc2nc(COc2ccccc2)n1/N=C/c1ccc(O)c(O)c1	H9c2 protect 56.1
CCOC(=O)C1=CCN(S(=O)(=O)c2ccc(C)cc2)C1c1ccc(CC)cc1 (configuration not stated)	none (no result: p-CIP stab down, V-ATPase pHluor, HSV replic up, beta cell repl, CR mimetic SO)
COc1cc(OC)cc(C(=O)c2c(C)c(C#N)c3ccccn23)c1	none (no result: HSV replic up, CR mimetic SO)
CNc1nc(-c2ccccn2)nnc1-c1ccccc1	H9c2 protect 52
Cn1c(-n2c(CCN3C(=O)c4ccccc4C3=O)nc3ccccc3c2=O)nc2ccccc21	none (no result: V-ATPase pHluor, HSV replic up, beta cell repl, H9c2 protect, CR mimetic SO)
CCCNC(=O)COc1coc(CN2CCN(c3ccc(F)cc3)CC2)cc1=O	none (no result: HSV replic up)
COc1cc(OC)cc(C(=O)Nc2ccc(-c3nc4ccccc4o3)cc2)c1	H9c2 protect 119.7
Cc1ccc(CCNC(=O)CCNS(=O)(=O)c2ccc3c(c2)c(=O)n(C)c(=O)n3C)cc1	V-ATPase pHluor 19.8
CCCCN(C(=O)c1ccc(S(=O)(=O)N(C)c2ccccc2)cc1)c1c(N)n(CCC)c(=O)[nH]c1=O	none (no result: p-CIP stab down, HSV replic up, beta cell repl, CR mimetic SO)
CCN(CC)C(=O)COc1ccc2c3c(c(=O)oc2c1)CCCC3	none (no result: HSV replic up)
CC(=O)Nc1ccc(OC(F)(F)C(F)C(F)(F)F)c(NC(C)=O)c1 (configuration not stated)	none
CC(NC(=O)c1cc2c(=O)n(C)c3ccccc3c2n1C)c1ccc2c(c1)OCCO2 (configuration not stated)	H9c2 protect 72 (no result: p-CIP stab down)
COc1cc(-c2cnc3c(NC(C)=O)cc(-c4ccccc4CN(C)C)cn23)cc(OC)c1OC	none (no result: p-CIP stab down, V-ATPase pHluor, HSV replic up, beta cell repl, CR mimetic SO)
Cc1ccc(S(C)(=O)=N/C=C2\C(=O)c3sccc3N(C)S2(=O)=O)cc1 (configuration not stated)	none
O=[N+]([O-])C1C(c2ccccc2)C12c1ccccc1-c1ccccc12 (configuration not stated)	none (no result: p-CIP stab down, HSV replic up, beta cell repl, CR mimetic SO)
CSc1nnc(NC(=O)c2cc3ccccc3oc2=O)s1	H9c2 protect 55.3
Cc1noc(C)c1Cn1nc(C(=O)O)c2ccccc2c1=O	H9c2 protect 63.7
O=C1CCc2cc(S(=O)(=O)NCc3ccccc3Cl)cc3c2N1CC3	none (no result: p-CIP stab down, HSV replic up)
CC(=O)NS(=O)(=O)c1ccc(N=c2ssc3c2-c2ccc(C)cc2NC3(C)C)cc1	none
CC(=O)c1cccc(NC(=O)NC2CC(=O)N(c3ccc4c(c3)OCCO4)C2)c1 (configuration not stated)	none (no result: p-CIP stab down, HSV replic up)
Cc1cc(N(C)/N=C/c2ccccc2O)nc(-c2ccccc2O)n1	H9c2 protect 50
O=c1[nH]c(N2CCN(Cc3ccccc3)CC2)nc2c1CCC2	none
CC(C)N1C(=O)S/C(=C/c2ccc3c(c2)n(C)c(=O)n3C)C1=O	H9c2 protect 63
Cc1ccc(/C=N/n2c(C)nc3ccccc3c2=O)o1	none
C=CCc1ccccc1OCC(=O)N/N=C/c1ccc(OC(C)=O)cc1OC(C)=O	H9c2 protect 72.6
O=C(N/C(=C\c1ccc(Br)cc1)C(=O)N1CCCC1)c1ccccc1F	none
O=C(NC1(Cc2ccccc2)CCN(CCc2cccs2)C1=O)c1ccccc1 (configuration not stated)	none (no result: p-CIP stab down, HSV replic up)
CCc1c(C)nc2cc(-c3cc(OC)cc(OC)c3)nn2c1N1CCN(CCN2CCOCC2)CC1	H9c2 protect 91.1
Cc1cccc(NC(=O)COC(=O)CN2C(=O)c3ccccc3C2=O)c1C	none (no result: p-CIP stab down, HSV replic up, beta cell repl, CR mimetic SO)
Cc1cccc(C)c1OCCn1nc(C(=O)O)c2ccccc2c1=O	H9c2 protect 57.2
Clc1ccc(NN(Cc2ccncc2)c2ccc(Cl)cc2)cc1	none (no result: p-CIP stab down, HSV replic up, beta cell repl, CR mimetic SO)
COc1ccc(/C=N/NC(=O)c2cc(-c3ccc4c(c3)OCO4)n[nH]2)cc1OC	H9c2 protect 65.1
O=C(Nc1ccc(NC(=O)c2ccc([N+](=O)[O-])o2)cc1Cl)c1ccco1	none (no result: HSV replic up)
Cc1cccc(N2CCN(C(=O)CCCSc3nc4ccccc4[nH]3)CC2)c1C	none
CCNC(=O)C1(C)CCN(C(=O)c2ccc(C#N)cc2)C1 (configuration not stated)	none (no result: p-CIP stab down, V-ATPase pHluor, HSV replic up, beta cell repl, CR mimetic SO)
COc1cccc(NC(=O)Cn2nnc(C(=O)NCCc3ccccc3)c2N)c1	none (no result: HSV replic up)
COc1ccc(-c2oc3ncnc(NCCN4CCOCC4)c3c2-c2ccc(OC)cc2)cc1	H9c2 protect 75

Screening results: PubChem, several laboratories
